# In PubChem BioAssay AID488969 (Vanderbilt High Throughput Screening Facility, 2010):
# In all, about 110,000 compounds were measured (“z-score”: median about -0.1, highest 2% from about 2 on). For the sample, the highest values were picked, then their nearest neighbours and some compounds at random. The source made the active and inactive calls.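 How the source made its calls: active means z-score in the third read window above 3 or below -3; inactive means the rest.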
# Molecular target: Metabotropic glutamate receptor 8 (Rattus norvegicus) (UniProt P70579)
# Sequence (P70579 whole entry, looked up): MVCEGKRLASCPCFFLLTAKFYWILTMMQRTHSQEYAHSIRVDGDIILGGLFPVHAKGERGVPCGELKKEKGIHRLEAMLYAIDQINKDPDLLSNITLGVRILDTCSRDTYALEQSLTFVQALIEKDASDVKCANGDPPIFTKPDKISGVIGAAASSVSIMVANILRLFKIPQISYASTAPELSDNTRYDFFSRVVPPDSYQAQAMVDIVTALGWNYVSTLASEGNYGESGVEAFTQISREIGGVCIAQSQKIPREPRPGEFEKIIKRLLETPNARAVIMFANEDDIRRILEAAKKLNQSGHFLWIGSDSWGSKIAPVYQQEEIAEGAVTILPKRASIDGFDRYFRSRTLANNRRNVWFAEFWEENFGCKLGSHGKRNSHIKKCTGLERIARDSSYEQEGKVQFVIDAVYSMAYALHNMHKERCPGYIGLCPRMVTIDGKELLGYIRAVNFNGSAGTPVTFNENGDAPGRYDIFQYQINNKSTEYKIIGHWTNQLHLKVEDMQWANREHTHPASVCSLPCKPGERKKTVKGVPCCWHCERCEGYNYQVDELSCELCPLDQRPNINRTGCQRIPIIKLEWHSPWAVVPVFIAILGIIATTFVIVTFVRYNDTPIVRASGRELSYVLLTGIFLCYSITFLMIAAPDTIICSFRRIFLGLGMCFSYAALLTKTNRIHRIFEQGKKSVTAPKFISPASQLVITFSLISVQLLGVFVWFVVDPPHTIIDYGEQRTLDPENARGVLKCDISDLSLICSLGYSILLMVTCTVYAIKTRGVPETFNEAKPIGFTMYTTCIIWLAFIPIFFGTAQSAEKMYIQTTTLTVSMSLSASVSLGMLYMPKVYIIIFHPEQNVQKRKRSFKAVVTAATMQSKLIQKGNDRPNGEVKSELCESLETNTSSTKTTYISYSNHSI
# Assay: mGluR8 Gi/Go-coupled signaling modulation – cell-based, rat, thallium flux, HTS, primary screen (AID 488969)
# Details: HEK293 rat mGluR8, GIRK (G protein-gated inwardly rectifying potassium channel) thallium flux, FluoZin2; at 10 µM; stronger effect = higher value; submaximal glutamate (EC20) added with thallium
row,SMILES,z-score
1,Cc1onc(-c2ccccc2)c1C(=O)Nc1ccc(N2CCOCC2)cc1,-0.074
2,Cc1cccc(NC(=O)CN(c2ccc(C(C)C)cc2)S(=O)(=O)c2c(C)nn(C)c2C)n1,2.21
3,O=C1CC(c2cccc(F)c2)SC(N(c2ccccc2)c2ccccc2)=N1 (stereo unspecified),-0.127
4,Clc1cccc(-c2ccc(/C=N/n3cnnc3)o2)c1Cl,8.91 (active)
5,COc1ccc(Nc2nc(C)cc(C)c2C#N)cc1OC,6.74 (active)
6,CCCCCNC1=CC(=O)CC(c2ccccc2)C1 (stereo unspecified),-0.123
7,CCNC(=O)CN(CCc1ccccc1)S(=O)(=O)c1ccc(OC)cc1,-0.329
8,CCOc1ccc(C2=NNC(c3cccs3)=Nc3ccc(OCC)cc32)cc1,-0.166
9,Cc1cnc(C(=O)OCC(=O)Nc2ccc(C)c(S(=O)(=O)N3CCCCC3)c2)cn1,-1
10,CN(C(=S)Nc1ccc(Oc2ccccc2)cc1)C1CCCCC1,0.0776
11,CC(C)(C)n1nc2c(c1NC(=O)c1ccccc1F)CS(=O)C2 (stereo unspecified),-0.492
12,CC1=CC(C)(C)n2c(O)c(N=NC(N)=S)c3c(C)ccc1c32,1.1
13,COc1cccc(OC)c1NC(=O)CN1CCC(NC(=O)c2cccc(F)c2)CC1,-0.0108
14,COCCN=c1scc(-c2ccccc2)n1/N=C/c1c[nH]c2ccccc12,2.05
15,CCN(CC)C(=O)CSCc1cnn(-c2ccccc2)c1-n1cccc1,0.216
16,O=C(COC(=O)c1cccc([N+](=O)[O-])c1)c1ccc(OCc2ccccc2)cc1,-0.231
17,CC(C)OC(=O)c1c(N)n(CCCN2CCOCC2)c2nc3ccccc3nc12,-0.444
18,C(=C\c1cccc2ccccc12)/c1nnc(-c2cccs2)o1,-0.201
19,CCOC(=O)CN1C(=O)C(C)(C)Oc2ccc(C(=O)NC(C)(C)CC)cc21,0.0354
20,Cc1ccccc1-c1n[nH]c(=S)o1,0.676
21,COC(=O)c1ccc(NC(=O)C23CCC(C)(C(=O)O2)C3(C)C)cc1 (stereo unspecified),2.35
22,COC(=O)c1cc2nc(-c3ccccc3)cc(C)n2n1,0.0407
23,COc1cc(OC)cc(C(=O)NCc2n[nH]c(=S)n2-c2ccccc2OC)c1,-0.981

row,SMILES,z-score
1,CCCCN(CCCC)c1nc2ccccc2nc1C(C#N)C(=O)NCCCOC (stereo unspecified),6.64 (active)
2,CCCCSc1nc(C)nc2c1c(=O)n(C)c(=O)n2C,-0.303
3,COC(=O)c1sccc1NC(=O)COc1ccc(Cl)cc1Cl,-0.26
4,CCOC(=O)c1[nH]c(C)c(C(=O)NC2CCCC2)c1C,-0.06
5,CCCn1c(SCC(=O)Nc2nnc(-c3ccccc3)s2)nnc1-c1ccccn1,-0.176
6,Cn1c2ccccc2c(=O)c2c(=O)n(-c3ccccc3)c(C3CCCCC3)nc21,-1.31
7,CCCN(Cc1ccc(N(C)C)cc1)CC1CC1,-0.858
8,O=C(COc1ccc(Br)cc1CO)Nc1ccccc1F,-0.0395
9,CCc1ccc(S(=O)(=O)c2n[nH]n3c2nc(=O)c2ccccc23)cc1,0.475
10,CC1CC1C(=O)OCC(=O)Nc1ccc(N=Nc2ccccc2)cc1 (stereo unspecified),0.616
11,CC1=NN(C(N)=S)C(=O)C1N=Nc1ccccc1C (stereo unspecified),2.97
12,CCOC(=O)CSc1nnc2cc(C)c3ccccc3n12,-1.09
13,CCCCCn1c(=O)[nH]c2cc(C(=O)N3CCN(CC)CC3)ccc2c1=O,0.0715
14,CCOc1ccc(OCCNC2CCCC2)cc1,0.0455
15,O=C(C1CCC(CNS(=O)(=O)c2cccc3cccnc23)CC1)N1CCc2ccccc21 (stereo unspecified),-0.0229
16,Cc1cccc(-n2c(O)c(C=Nc3c(C)n(C)n(-c4ccccc4)c3=O)c3ccccc3c2=O)n1,-0.137
17,O=C(CSc1ncnc2sc3c(c12)CCCC3)N1CCC(c2noc3ccc(F)cc23)CC1,0.658
18,Cc1ccc(C(=O)NC(=S)Nc2ccc3c(c2)OCCO3)c(C)c1,2.7
19,O=C(COC(=O)CCc1nc2ccccc2s1)Nc1ncc(Cl)cc1Cl,-0.33
20,COc1cc(-c2nc(-c3ccc(NC(=O)c4ccc5c(c4)OCO5)cc3)no2)cc(OC)c1OC,0.262
21,O=C(Nc1ccc(Cl)cc1)N1CCCN(Cc2ccc(F)cc2)C1,2.53
22,CN1CCC(C2(O)c3ccccc3CSc3sccc32)CC1 (stereo unspecified),2.02
23,O=C(NS(=O)(=O)c1ccccc1)c1ccccc1O,0.0922

row,SMILES,z-score
1,COc1ccc(C2c3c(ncn(Cc4ccco4)c3=N)Oc3ccc4ccccc4c32)cc1 (stereo unspecified),-0.169
2,Cc1ccc(S(=O)(=O)NCCSCc2ccccc2)cc1,-0.24
3,O=C1c2ccccc2C(=O)N1CC1=CCS(=O)(=O)C1,0.399
4,O=C(NCc1cccs1)c1ccccc1C(=O)NCc1cccs1,-0.214
5,O=C(c1cccs1)c1cn(CC(=O)N2CCc3ccccc3C2)c2ccccc12,-0.134
6,Cc1c(Cl)cccc1-c1ccc(/C=N/n2cnnc2)o1,-0.29
7,Cc1ccc(NC(=O)CSC(N)=O)cc1Cl,5.44 (active)
8,CCOC(=O)c1cncc(C(=O)O)c1,1.8
9,CN1CCN(CC(O)COCc2ccc3c(c2)OCO3)CC1 (stereo unspecified),0.1
10,Cc1ccc(S(=O)(=O)Nc2cc(C(=O)NCCN3CCCC3)ccc2N2CCCCC2)cc1,1.81
11,COC(=O)c1ccccc1NC(=S)N(Cc1ccc2c(c1)OCO2)Cc1cc2cc(C)ccc2[nH]c1=O,2.03
12,CCN(CC)S(=O)(=O)c1cccc(-c2nnc(SC(C)C(N)=O)n2CCc2ccccc2)c1 (stereo unspecified),-0.152
13,CCN(C(=O)CSc1nc2ccccc2n1CCc1ccccc1)C1CCS(=O)(=O)C1 (stereo unspecified),3.88 (active)
14,O=C(Nc1nc2ccc(S(=O)(=O)N3CCCCC3)cc2s1)C1CCCO1 (stereo unspecified),-0.0835
15,N#C/C(=N\Nc1ccc(Cl)cc1)C(=N)N1CCCCC1,0.186
16,N#Cc1cn(-c2ccccc2)nc1-c1ccco1,-0.0798
17,Cc1ccc(OCC(=O)N2N=C(c3cccnc3)CC2(O)C(F)(F)F)cc1C (stereo unspecified),-0.105
18,COc1cc(C(=O)Nc2nnc(C)s2)cc(OC)c1OC,0.381
19,CCCn1c(SCC(=O)NC2CCCCC2C)n[nH]c1=O (stereo unspecified),0.79
20,COc1cc2c(cc1NC(=O)c1cccc(Br)c1)CCCC2,0.201
21,CCC1CCCCN1c1cc(C)nc2cc(-c3cccc(C)c3)nn12 (stereo unspecified),-0.0418
22,COCCn1c(CN(Cc2ccccc2)Cc2ccccc2)nc2c1c(=O)n(C)c(=O)n2C,3.37 (active)
23,CN1CCN(CCCNC(=O)c2cn(C3CCCCC3)c(=O)c3c2c2ccccc2n3C)CC1,-0.464

row,SMILES,z-score
1,COc1ccc(N2CCN(S(=O)(=O)c3cccc(C(F)(F)F)c3)CC2)cc1,-0.0298
2,O=C(OCC(=O)N1CCc2ccccc21)c1cccc(S(=O)(=O)N2CCCc3ccccc32)c1,-0.134
3,COc1ccccc1NC(=O)CNS(=O)(=O)c1ccccc1,-0.239
4,CCN(CC)S(=O)(=O)c1cccc(-c2n[nH]c(=S)n2/N=C/c2ccc(C(=O)OC)cc2)c1,3.19 (active)
5,Cc1cc(C(=O)OCC(=O)Nc2ccc(F)c(F)c2)c(C)o1,0.0113
6,CC/C(C)=N/NC(=S)NCc1ccco1,0.0671
7,Cc1ccc(NC(=O)COC(=O)c2ccc3c(c2)OCO3)cc1S(=O)(=O)N1CCCCC1,-0.401
8,COc1ccccc1NC(=O)c1cccnc1,0.226
9,CCC1CCCCN1S(=O)(=O)c1ccc(C(=O)Nc2nnc(-c3ccccc3Cl)o2)cc1 (stereo unspecified),1.12
10,CC(=N\Nc1ccc(Cl)cc1)/C(=N/O)C(=O)Nc1ccccc1,0.0464
11,Fc1ccc(NC(=S)N2CCCc3ccccc32)cc1,-0.143
12,CC1CCN(CCCCOc2ccc(C(=O)c3ccccc3)cc2)CC1,2.47
13,Cc1ccccc1C(=O)NC(C(=O)Nc1nc2c(s1)CCCC2)C(C)C (stereo unspecified),-0.323
14,Cc1cc(-c2n[nH]c(=S)n2Cc2ccccc2)cs1,0.453
15,O=C(NC(=S)Nc1ccccc1N1CCCCC1)c1ccc(-c2cccc([N+](=O)[O-])c2)o1,0.681
16,O=C(O)C1C2C=CC3(CN(C4CCCC4)C(=O)C13)O2 (stereo unspecified),2.75
17,CCC(=O)Nc1nnc(-c2ccc(OC)cc2)o1,-0.442
18,COCCN(CCOC)C(=O)CCn1c(=O)oc2ccccc21,0.976
19,CN1CCN(C(=O)c2cc(-c3ccccc3)on2)CC1,0.0853
20,COC(=O)c1ccc(C(C(=O)NCc2ccccc2)N(Cc2cccs2)C(=O)c2cnccn2)cc1 (stereo unspecified),-0.245
21,O=C(NCc1ccccc1F)c1cccs1,-0.158
22,Cn1c(NCC(O)CO)nc2c1c(=O)n(Cc1ccc(Cl)c(Cl)c1)c(=O)n2C (stereo unspecified),-0.188
23,Cc1nn(-c2ccccc2)c(N)c1C1(O)C(=O)N(C(C)C)c2ccccc21 (stereo unspecified),0.371

row,SMILES,z-score
1,COCCNC(=O)c1cnn2c1NC(c1ccco1)CC2C(F)(F)F (stereo unspecified),0.0267
2,Cc1cc(=O)n2[nH]c(-c3ccccc3)cc2n1,-0.312
3,CCN(CC)CC(O)COc1ccc2c(c1)c(C(C)=O)c(C)n2-c1ccccc1 (stereo unspecified),2.25
4,Cc1snc2sc(C(=O)c3ccc(Br)cc3)c(N)c12,-0.378
5,COC(=O)C(Cc1ccc(O)cc1)NC(=O)CCC(=O)Nc1ccc(S(N)(=O)=O)cc1 (stereo unspecified),-0.14
6,CCOc1ccc(NC(=O)Cn2nnc(-c3ccccc3F)n2)cc1,3.4 (active)
7,CCC(=O)N(Cc1cc2ccc(C)cc2n2nnnc12)C1CCCCC1,-0.401
8,CCC(C)c1ccc(NC(=S)Nc2ccc(OC)cc2)cc1 (stereo unspecified),0.436
9,Cc1c(N=C2SCC(=O)N2/N=C/c2ccccc2Cl)c(=O)n(-c2ccccc2)n1C,0.339
10,O=C(c1cc2ccccc2c(=O)o1)N1CCCC1,0.79
11,Nc1nnc(-c2ccccc2)s1,-0.337
12,C=CCSc1nc2sc3c(c2c(=O)n1CC)CCc1ccccc1-3,2.62
13,NC(N)=NS(=O)(=O)c1ccc(NC(=S)NC(=O)c2sc3ccccc3c2Cl)cc1,0.0467
14,CC(C)Oc1ccc(C2CC(=O)N(c3ccccc3)C2=O)cc1 (stereo unspecified),2.33
15,Cc1ccc(-n2c(-c3ccc(Br)cc3)c[n+]3c2CCc2ccc4cccnc4c2-3)cc1,4.86 (active)
16,Cc1cccc(OCCNc2cc(N3CCN(CCO)CC3)ccc2[N+](=O)[O-])c1,-0.0985
17,O=C(CSCC(=O)N1CCOCC1)Nc1nc(-c2ccc3c(c2)OCO3)cs1,2
18,COCCNCCOc1ccccc1-c1ccccc1,3.67 (active)
19,COCCSc1ccccc1C(=O)NCc1ccco1,0.383
